Assay outcomes deposited in PubChem BioAssay by National Center for Advancing Translational Sciences (NCATS).
This is a sample that favours compounds with a hit; in the whole collection about 2.5% have one here.
D2 ag-1: activates the human D2 dopamine receptor; activation, % at 2 µM; 340,000 tested, 0.53% active; AID 485358; HEK293 T-REx D2 cells, calcium flux agonist mode;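 active = activation over 3 SD above normal in the single-dose calcium agonist read, cut at about 30% in these data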
Target sequence (P14416 whole entry, looked up): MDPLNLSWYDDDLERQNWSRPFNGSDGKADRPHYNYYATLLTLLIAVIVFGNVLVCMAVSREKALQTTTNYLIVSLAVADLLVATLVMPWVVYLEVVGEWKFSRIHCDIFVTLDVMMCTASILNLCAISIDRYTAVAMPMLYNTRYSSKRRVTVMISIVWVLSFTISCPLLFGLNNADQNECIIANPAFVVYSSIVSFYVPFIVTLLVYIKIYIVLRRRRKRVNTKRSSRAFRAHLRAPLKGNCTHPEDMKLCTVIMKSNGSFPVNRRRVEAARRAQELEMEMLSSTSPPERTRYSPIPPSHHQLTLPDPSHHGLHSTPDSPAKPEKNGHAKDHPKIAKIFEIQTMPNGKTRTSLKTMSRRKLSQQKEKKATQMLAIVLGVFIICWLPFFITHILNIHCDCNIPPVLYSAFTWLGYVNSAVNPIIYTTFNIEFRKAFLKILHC
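In this primary screen, compounds producing a positive calcium signal within 180 s of addition to tetracycline-induced, force-coupled HEK293 Trex D2 cells are flagged; cells are dye-loaded with a no-wash calcium kit beforehand.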
D2 ag-2: human D2 receptor agonism in beta-arrestin assay; P14416; DiscoveRx PathHunter D2 beta-arrestin, luminescence, 90 min; 100% = 57 uM dopamine signal; activation, % (test concentration not listed); 360,000 tested, 0.084% active; in the data active = activation above about 40%; inconclusive = between about 15% and that limit
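Agonist mode: compounds alone added to overnight-plated D2 PathHunter cells for 90 min at 37 C, with 57 uM final dopamine (EC100) defining full response. Beta-arrestin recruitment detected by chemiluminescent reagent, read after 1 h at ambient temperature.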
D2 PAM-1: human D2 receptor positive allosteric modulation | P14416 | DiscoveRx D2 beta-arrestin cells, luminescence, 90 min; 100% = 57 uM dopamine signal | potentiation, % (concentration not given with the values) | 360,000 tested, 0.23% active | AID 624464; in the data active = potentiation above about 50%; inconclusive = mostly about 30% to 49%
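PathHunter beta-arrestin assay in DiscoveRx D2 cells. Compounds were added with an EC20 of dopamine (50 nM final) for 90 min at 37 deg C. Luminescence was read 1 h after detection reagent, with 57 uM dopamine as the EC100 control.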
Apoferritin bind: candidate novel general anesthetic via apoferritin binding. AID 485281. 350,000 tested, 0.074% active. apoferritin/1-aminoanthracene competitive binding, fluorescence. P02791. Potency, µM (titrated, usually from 77.5 µM), actives largely listed as inhibitors; active = well fitted inhibition curve with a large enough effect; inconclusive = small, poorly fitted or top-dose-only effect; inactive = no such curve, though single readings can be large or run the other way; also: nearly all actives have a fitted effect of over 20% in size
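Read-out: endpoint 1-AMA fluorescence, excitation 380 nm and emission 535 nm, after compounds sit 10 min at room temperature with 10 uM horse-spleen apoferritin in 50% saturated 1-AMA/PBS. Values come from four-parameter Hill fits.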
D2 PAM-2: positively modulates the human D2 dopamine receptor allosterically | HEK293 T-REx D2, calcium flux, EC20 dopamine potentiation | potentiation, % at 10 µM | 340,000 tested, 0.34% active | AID 485347;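 active = potentiation over 3 SD above the plate norm, cut at about 30% in these data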
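Primary screen. Calcium kinetics in induced HEK293 T-REx D2 cells: compound pre-addition 180 s, EC20 dopamine, 180 s more.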
D2 antagonist: antagonizes the human D2 dopamine receptor; P14416; inhibition, % at 10 µM; 340,000 tested, 2% active; HEK293 TREx D2 cells, calcium flux, dopamine EC80; in the data active = inhibition above about 30%; inactive = below that, where a call was filed
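Measurement of antagonist activity uses fluorescent calcium dye in inducible HEK293 T-REx D2 cells: 10 s baseline, compound addition with 180 s read, EC80 dopamine addition with a further 180 s read.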
Large screens that a line does not name were inactive; ! = not confirmed by another sample.

COc1ccc(C)cc1NC(=O)CSc1nnc(-c2cc3cccc(OC)c3o2)n1N	D2 antagonist 35
Cc1cccc(C(=O)O/N=C(\N)c2ccc(Cl)cc2)c1	D2 ag-2 46
COc1cc2c(cc1OC)-c1n[nH]c(=S)n1C(C)(C)C2	D2 PAM-2 35.0
CC(C)OCCCNc1ncnc2c1nc1n2CCCC1	D2 antagonist 33
O=C(O)C1C2CCC(C2)C1C(=O)NCCc1ccc(F)cc1 (configuration not stated)	none
CCCCN(C(=O)CCC(=O)Nc1cc(C)on1)C(C(=O)NC(C)(C)C)c1ccccc1Cl (configuration not stated)	none (no result: D2 PAM-2)
CCOc1ccc(NC(=O)[C@@H](NC(=O)c2ccco2)C(C)C)cc1	D2 antagonist 39.0
O/N=C(\c1ccc(Cl)cc1Cl)c1ncc(C(F)(F)F)cc1Cl	Apoferritin bind 18µM
CN1CCC(N(C)C(=O)COc2ccccc2Cl)CC1	D2 antagonist 31.1 (no result: Apoferritin bind)
CCOc1ccc(C2c3c(oc4ccccc4c3=O)C(=O)N2CCCN2CCOCC2)cc1 (configuration not stated)	none
COc1cc(C)ccc1OCC(=O)OCC(=O)c1[nH]c(C)c(C(C)=O)c1C	none (no result: D2 ag-1, Apoferritin bind, D2 PAM-2, D2 antagonist)
c1ccc(C2=Nc3c(ccc4ccccc34)C(c3ccncc3)=NN2)cc1	none
COc1ccc(Br)cc1C1Nc2ccccc2C(=O)N1NC(=O)c1ccncc1 (configuration not stated)	D2 PAM-2 30
CC(C)C(=O)NC(=S)Nc1nnn(C)n1	none
CC(C)OC(=O)c1c(NC(=O)CCC(=O)O)sc2c1CCCCC2	none
CC(c1c(O)c2ccccc2[nH]c1=O)C1(C)CCC(O)C(C)(C)O1 (configuration not stated)	none
COc1ccc(-c2c([C@H]3[C@H]4C=CC[C@@H](C)[C@@H]4C(=O)N3Cc3ccccc3)ccc3ccccc23)cc1	none
CCOC(=O)C1CCCN(CCCc2ccccc2)C1 (configuration not stated)	D2 antagonist 70.0!
O=C(Cc1ccc(S(=O)(=O)N2CCOCC2)s1)Oc1ccc(F)cc1	none (no result: Apoferritin bind)
O=C(/C=C/c1ccc2c(c1)OCO2)NCCSCc1c(Cl)cccc1Cl	D2 antagonist 33.8
Cc1c2oc3c(C)ccc(C(=O)N[C@@H]4C(=O)N[C@H](C(C)C)C(=O)N5CCC[C@H]5C(=O)N(C)CC(=O)N(C)[C@@H](C(C)C)C(=O)O[C@@H]4C)c3nc-2c(C(=O)N[C@@H]2C(=O)N[C@H](C(C)C)C(=O)N3CCC[C@H]3C(=O)N(C)CC(=O)N(C)[C@@H](C(C)C)C(=O)O[C@@H]2C)c(N)c1=O	none (no result: D2 ag-1, D2 ag-2, D2 PAM-1, D2 PAM-2, D2 antagonist)
CC(NC(=O)c1ccccc1Cl)C(=O)Nc1ccc2c(c1)OCO2 (configuration not stated)	D2 antagonist 72.7 (no result: Apoferritin bind)
Cc1cc2nc3c(=O)n(CCc4ccccc4)c(=O)[nH]c3nc2cc1N	D2 ag-1 95.3
CN(O)/C=C1\C(=O)Nc2ccccc21	D2 PAM-1 130.7
O=C1CSc2ccc(S(=O)(=O)NCc3ccc(Cl)cc3)cc2N1	D2 antagonist 36.0
Cn1c(=O)oc2cc(S(=O)(=O)CCC(=O)NCc3ccccc3)ccc21	none (no result: D2 ag-2, D2 PAM-1, D2 antagonist)
Cc1ccc(S(=O)(=O)N2CCN(C(=O)COC(=O)/C=C/c3ccc(C(F)(F)F)cc3)CC2)c(C)c1	none (no result: D2 ag-1, Apoferritin bind, D2 PAM-2, D2 antagonist)
COc1cc2c(cc1OC)[C@H](Cc1ccc(O)cc1)NCC2	none
Cc1ccc(N2CCN(CC(O)COC3CCCCC3)CC2)cc1 (configuration not stated)	D2 antagonist 63.4
O=C(COc1ccccc1)N1c2ccccc2Sc2ccccc21	none
Cc1cccc(NC(=O)CNC(=O)CN2C(=O)NC3(CCCc4ccccc43)C2=O)c1C (configuration not stated)	none (no result: Apoferritin bind)
COC(=O)c1ccc(C(c2c(N)n(CC(C)C)c(=O)[nH]c2=O)N2CCN(c3ccccc3)CC2)cc1 (configuration not stated)	Apoferritin bind inconclusive (no result: D2 ag-1, D2 PAM-2, D2 antagonist)
O=[N+]([O-])c1cc(C(F)(F)F)ccc1NCC1CCCO1 (configuration not stated)	none
CC(C)[C@H](NC(=O)NC1CCN(Cc2ccccc2)CC1)C(=O)O	none
CCCOc1ccc(C(=O)NNC(=S)NC(=O)c2ccccc2)cc1	D2 ag-1 45
O=C(O)c1cc(S(=O)(=O)Nc2cccc(Oc3ccccc3)c2)ccc1Br	D2 PAM-2 39
